Data reported in PubChem BioAssay (Tox21).
“And” between values parts separate entries of the source, which are not always exact repeats. Identical values can stand only once. Records with an inconclusive call do not appear. Where a call stands in place of a potency, no number is given. Where a structure was tested more than once in an assay, its records may differ in their call. The source made the active and inactive calls. Unless noted, the call rests on the fitted dose curve; in most records, active means well fitted curve in the direction sought with a large enough effect in the repeat runs; inconclusive means weak or mixed curves; inactive means no such curve, though single readings can be large; an effect the other way counts as inactive or inconclusive.

Columns and labels:
[1] = Caspase-3/7 induction in CHO-K1 cells by small molecules, qHTS assay (AID 1346980); further: nearly all actives have a fitted effect of over 15% in size
In short: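 Wild-type CHO-K1 cells exposed to compounds for 17hr at 37 C, 5% CO2. Caspase-3/7 activity then measured by Caspase-Glo 3/7 luminescence after 30min at room temperature.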

[2] = Caspase-3/7 induction in HepG2 cells by small molecules, qHTS cell viability counter screen (AID 1346981); further: series mostly up to about 92 µM; nearly all actives have a fitted effect of over 30% in size
In short: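 Wild-type HepG2 cells, 2,000/well, settled 5 hr at 37 C, 5% CO2 before compound addition. Viability read by CellTiter-Fluor fluorescence, reagent added after 16 hr compound exposure, then 1 hr at 37C, in the same wells as the caspase read.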

[3] = target: Nuclear receptor subfamily 1 group I member 2 (Homo sapiens) (UniProt O75469); assay: Human pregnane X receptor (PXR) small molecule agonists, qHTS assay (AID 1346982); further: nearly all actives have a fitted effect of over 35% in size; further: potency means the concentration at half of the fitted maximal effect
Sequence of Nuclear receptor subfamily 1 group I member 2 (Homo sapiens) (O75469 whole entry, looked up): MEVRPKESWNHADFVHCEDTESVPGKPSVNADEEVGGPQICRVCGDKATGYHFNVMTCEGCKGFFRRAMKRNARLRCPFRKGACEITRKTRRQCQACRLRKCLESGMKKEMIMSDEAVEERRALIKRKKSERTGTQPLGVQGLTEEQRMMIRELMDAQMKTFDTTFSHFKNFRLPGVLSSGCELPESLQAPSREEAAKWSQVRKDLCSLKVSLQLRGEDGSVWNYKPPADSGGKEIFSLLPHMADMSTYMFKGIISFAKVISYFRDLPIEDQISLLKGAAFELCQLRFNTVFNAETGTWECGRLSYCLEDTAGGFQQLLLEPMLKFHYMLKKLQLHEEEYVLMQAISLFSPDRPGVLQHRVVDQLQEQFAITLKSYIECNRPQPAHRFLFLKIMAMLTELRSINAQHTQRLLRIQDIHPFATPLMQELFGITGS
In short: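 PXR-Luc HepG2 reporter cells (CYP3A4-driven luciferase) in 5% charcoal-stripped FBS medium, plated 5 h before compound addition, then treated 24 h at 37C. Luciferase read by ONE-Glo luminescence after 30 min at room temperature.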

[4] = target: Acetylcholinesterase (Homo sapiens) (UniProt P22303); assay: Acetylcholinesterase (AChE) small molecule antagonists: colormetric cell-based qHTS assay (AID 1347395; calls by dose curve; further: nearly all actives have a fitted effect of over 30% in size; further: potency means the concentration at half of the fitted maximal effect)
Sequence of Acetylcholinesterase (Homo sapiens) (P22303 whole entry, looked up): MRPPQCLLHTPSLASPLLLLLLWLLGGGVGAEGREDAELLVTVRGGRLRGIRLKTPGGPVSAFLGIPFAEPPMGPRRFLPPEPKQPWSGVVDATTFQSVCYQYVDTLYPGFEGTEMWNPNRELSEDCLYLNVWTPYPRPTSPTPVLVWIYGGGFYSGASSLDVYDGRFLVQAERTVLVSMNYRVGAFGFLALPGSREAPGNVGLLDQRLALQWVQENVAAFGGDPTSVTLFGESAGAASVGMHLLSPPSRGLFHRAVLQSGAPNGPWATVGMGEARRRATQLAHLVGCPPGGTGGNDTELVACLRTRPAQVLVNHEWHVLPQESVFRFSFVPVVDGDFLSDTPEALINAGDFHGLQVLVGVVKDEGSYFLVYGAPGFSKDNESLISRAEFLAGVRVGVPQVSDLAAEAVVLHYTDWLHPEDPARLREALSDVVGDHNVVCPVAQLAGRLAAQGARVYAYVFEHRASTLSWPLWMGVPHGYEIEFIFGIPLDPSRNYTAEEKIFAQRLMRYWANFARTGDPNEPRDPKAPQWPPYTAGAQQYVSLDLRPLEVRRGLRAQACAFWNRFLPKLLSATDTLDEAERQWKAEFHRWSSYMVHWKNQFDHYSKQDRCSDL
In short: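 Colorimetric readout: DTNB quantifies thiocholine from acetylthiocholine hydrolysed by endogenous AChE of SH-SY5Y cells (2,000/well, plated overnight). Compound pretreatment 30 min, substrate incubation 90 min, both 37 C.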

[5] = target: Acetylcholinesterase (Homo sapiens) (UniProt P22303); assay: Acetylcholinesterase (AChE) small molecule antagonists: enzyme-based qHTS assay (AID 1347397; calls by dose curve; further: nearly all actives have a fitted effect of over 55% in size; further: potency means the concentration at half of the fitted maximal effect); details: Potency: AChE enzyme activity inhibition
In short: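 Recombinant human AChE (50 mU/mL) preincubated with compound 30 min at room temperature; acetylthiocholine plus DTNB then added, and thiocholine formation read colorimetrically after 10 min at room temperature. DMSO served as vehicle control.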

[6] = target: Acetylcholinesterase (Homo sapiens) (UniProt P22303); assay: Acetylcholinesterase (AChE) small molecule antagonists: fluorescence cell-based qHTS assay (AID 1347398; calls by dose curve; further: nearly all actives have a fitted effect of over 50% in size; further: potency means the concentration at half of the fitted maximal effect); details: Potency: AChE activity
In short: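 SH-SY5Y cells (2000/well), attached overnight, incubated with compound 30 min at 37 C. Acetylthiocholine plus Thiolite Green then added for 40 min at room temperature. Thiocholine fluorescence (Ex/Em 490/520 nm) reports cellular AChE activity.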

[7] = target: Acetylcholinesterase (Homo sapiens) (UniProt P22303); assay: Acetylcholinesterase (AChE) small molecule antagonists: enzyme-based qHTS assay with human liver microsomes (AID 1347399; calls by dose curve; further: nearly all actives have a fitted effect of over 60% in size; further: potency means the concentration at half of the fitted maximal effect); details: Potency: qHTS inhibition
In short: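 Recombinant human AChE (50 mU/mL in the enzyme mix) and human liver microsomes (0.25 mg/mL final) were preincubated with compound and NADPH (0.25 mg/mL final) for 30 min at 37 C. Acetylthiocholine/DTNB was then added; thiocholine was read colorimetrically after 10 min at room temperature.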

[8] = target: Cytochrome P450 2D6 (Homo sapiens) (UniProt P10635); assay: Cytochrome P450 Family 2 Subfamily D Member 6 (CYP2D6) small molecule antagonists: luciferase reporter qHTS assay (AID 1671196); further: nearly all actives have a fitted effect of over 50% in size; further: potency means the concentration at half of the fitted maximal effect
Sequence of Cytochrome P450 2D6 (Homo sapiens) (P10635 whole entry, looked up): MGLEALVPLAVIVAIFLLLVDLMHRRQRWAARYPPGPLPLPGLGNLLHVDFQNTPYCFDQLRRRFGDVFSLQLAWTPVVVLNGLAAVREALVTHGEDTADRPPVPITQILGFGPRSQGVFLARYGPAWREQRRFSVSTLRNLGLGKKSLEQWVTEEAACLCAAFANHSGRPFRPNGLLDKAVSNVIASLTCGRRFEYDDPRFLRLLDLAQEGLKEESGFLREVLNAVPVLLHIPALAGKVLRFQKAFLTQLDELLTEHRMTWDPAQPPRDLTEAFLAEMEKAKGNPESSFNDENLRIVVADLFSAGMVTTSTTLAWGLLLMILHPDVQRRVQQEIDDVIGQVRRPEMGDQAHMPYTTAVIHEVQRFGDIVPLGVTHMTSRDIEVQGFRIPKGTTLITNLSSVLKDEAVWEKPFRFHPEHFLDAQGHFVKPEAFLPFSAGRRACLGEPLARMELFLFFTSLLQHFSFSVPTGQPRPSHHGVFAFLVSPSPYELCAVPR
In short: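 Cell-free P450-Glo system: CYP2D6 with proluciferin substrate was pre-incubated with compound for 10 min, then reacted with NADPH regeneration for 1 h at room temperature. Luciferin product was detected after 20 min, and data were reported as relative luminescence units.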

[9] = target: Cytochrome P450 2C19 (Homo sapiens) (UniProt P33261); assay: Cytochrome P450 Family 2 Subfamily C Member 19 (CYP2C19) small molecule antagonists: luciferase reporter qHTS assay (AID 1671197); further: nearly all actives have a fitted effect of over 65% in size; further: potency means the concentration at half of the fitted maximal effect
Sequence of Cytochrome P450 2C19 (Homo sapiens) (P33261 whole entry, looked up): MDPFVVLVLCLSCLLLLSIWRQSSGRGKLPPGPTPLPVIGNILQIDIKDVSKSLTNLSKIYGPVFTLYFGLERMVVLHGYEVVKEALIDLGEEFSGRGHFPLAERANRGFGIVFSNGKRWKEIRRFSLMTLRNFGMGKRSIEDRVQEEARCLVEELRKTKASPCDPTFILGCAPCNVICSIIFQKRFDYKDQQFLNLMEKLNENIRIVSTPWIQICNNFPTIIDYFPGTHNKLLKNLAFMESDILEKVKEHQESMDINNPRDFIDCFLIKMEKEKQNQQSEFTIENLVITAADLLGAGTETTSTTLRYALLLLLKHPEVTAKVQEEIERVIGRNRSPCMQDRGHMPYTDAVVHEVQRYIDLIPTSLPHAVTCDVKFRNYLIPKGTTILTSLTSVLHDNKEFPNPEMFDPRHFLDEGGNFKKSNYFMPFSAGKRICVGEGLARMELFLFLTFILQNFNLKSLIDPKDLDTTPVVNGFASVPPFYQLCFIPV
In short: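 Light output is proportional to CYP2C19 activity: proluciferin substrate is converted to luciferin, then detected by a luciferin detection reagent that also stops the 1 h, 37C NADPH-driven reaction. Ketoconazole serves as positive control.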

[10] = target: Nuclear receptor subfamily 1 group I member 2 (Rattus norvegicus) (UniProt Q9R1A7); assay: Rat pregnane X receptor (rPXR) activation by small molecules, qHTS assay (AID 1346983); details: rPXR luciferase reporter cells, One-Glo luminescence, 24 h; stronger effect = higher value; further: nearly all actives have a fitted effect of over 20% in size
Sequence of Nuclear receptor subfamily 1 group I member 2 (Rattus norvegicus) (Q9R1A7 whole entry, looked up): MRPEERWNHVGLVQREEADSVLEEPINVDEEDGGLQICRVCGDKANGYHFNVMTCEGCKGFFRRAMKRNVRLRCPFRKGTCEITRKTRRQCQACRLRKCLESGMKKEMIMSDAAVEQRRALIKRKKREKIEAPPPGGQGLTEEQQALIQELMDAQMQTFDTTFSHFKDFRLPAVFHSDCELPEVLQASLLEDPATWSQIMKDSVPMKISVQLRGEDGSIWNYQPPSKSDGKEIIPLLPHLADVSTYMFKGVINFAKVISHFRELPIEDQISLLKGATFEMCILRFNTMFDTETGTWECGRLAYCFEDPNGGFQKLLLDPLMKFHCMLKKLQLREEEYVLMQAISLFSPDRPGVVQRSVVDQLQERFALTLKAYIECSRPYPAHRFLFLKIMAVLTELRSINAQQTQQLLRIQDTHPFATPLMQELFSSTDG
In short: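 Cell-based rPXR activation assay: rPXR cells, 2,000 per well, rested 5hr at 37 C, then exposed to compounds in DMSO for 24 hr at 37 C. Luciferase activity read by One-Glo luminescence after 30 min at room temperature.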

SMILES | outcome [1] | Potency [2] | Potency [3] | Potency [4] | Potency [5] | Potency [6] | Potency [7] | Potency [8] | Potency [9] | max activation [10]
CC(Br)C(=O)O (configuration not stated) | inactive | inactive | inactive | inactive | inactive | inactive | inactive | inactive | 45.3 µM (active) | 
Nc1ccc(Br)cc1 | inactive | inactive | inactive | inactive | inactive | inactive | inactive |  | 50.2 µM (active) and 39.9 µM (active) | 
C=CC(N)=O | inactive |  | inactive |  |  |  |  |  |  | 
C1CC2OC2CC1C1CO1 (configuration not stated) | inactive | inactive | inactive | inactive | inactive | inactive | inactive | inactive | 69.7 µM (active) | 
COC(=O)NC(=S)Nc1ccccc1NC(=S)NC(=O)OC | inactive | inactive | 61.1 µM (active) and 48.6 µM (active) | inactive | inactive | inactive | inactive | inactive | 63.3 µM (active) and 22.4 µM (active) | 
c1ccc(-c2ccccc2)cc1 | inactive | inactive | inactive | inactive | inactive | inactive | inactive | inactive | inactive | 
COc1ccc2c3c1O[C@H]1[C@@H](O)C=C[C@H]4[C@@H](C2)N(C)CC[C@@]341 | inactive | inactive | inactive | inactive | inactive | inactive | inactive |  | inactive | 
NCCc1ccc(O)cc1 | inactive | inactive | inactive | 62.8 µM (active) and inactive | inactive | inactive | inactive | 25 µM (active) and 7.76 µM (active) | 49.9 µM (active) and inactive | 
NCC(O)c1ccc(O)cc1 (configuration not stated) | inactive | inactive | inactive |  |  |  |  | inactive | inactive | 
CCOP(=S)(OCC)Oc1cnc2ccccc2n1 | inactive | inactive | inactive and 30.6 µM (active) | inactive and 35.6 µM (active) | inactive | inactive and 35.6 µM (active) | inactive and 1 µM (active) | 35.6 µM (active) | inactive and 448 nM (active) | 
Cc1cc(-c2cc(C)c(N)c(C)c2)cc(C)c1N | inactive | inactive | 54.6 µM (active) and 26.8 µM (active) | inactive | inactive | inactive | inactive | 22.5 µM (active) and 15.6 µM (active) | 10.1 µM (active) and 8.78 µM (active) | 
C1CN2CCN1CC2 | inactive | inactive | inactive | inactive | inactive | inactive | inactive | inactive | inactive | 
CCCCCCCCCCCC#N | inactive | inactive | inactive | inactive | inactive | inactive | inactive | inactive | 18 µM (active) and inactive | 
CN=C=S | inactive | inactive | 30.9 µM (active) and inactive | inactive | inactive | inactive | inactive | inactive | 80.4 µM (active) and inactive | 
CCN(CC)CCO | inactive | inactive | inactive | inactive | inactive | inactive | inactive | inactive | inactive | 
CCN(CC)c1ccccc1 | inactive | inactive | inactive | inactive | inactive | inactive | inactive | inactive | inactive | 
CN(N=O)c1ccccc1 | inactive | inactive | inactive | inactive | inactive | inactive | inactive | inactive | inactive | 
CCC(C)(CC)c1cc(NC(=O)c2c(OC)cccc2OC)on1 | inactive | inactive | 4.34 µM (active) and 831 nM (active) |  | inactive |  | inactive | inactive | 40 µM (active) and 68.3 µM (active) | 
CCOC(=O)c1ccccc1C(=O)OCC | inactive |  | inactive | inactive | inactive | inactive | inactive | inactive |  | -0.77% (inactive)
O=S(=O)(c1ccc(O)cc1)c1ccc(O)cc1 | inactive | inactive | inactive | inactive | inactive | inactive | inactive |  | 17.9 µM (active) and 22.4 µM (active) | 
Nc1ccccc1C(=O)O | inactive |  | inactive | inactive | inactive | inactive | inactive | 63.6 µM (active) and inactive | inactive | -2.88% (inactive)
CC(C)OC(=O)Nc1ccccc1 | inactive | inactive | 38.6 µM (active) | inactive | inactive | inactive | inactive | inactive | 40 µM (active) | 
CN(C)N=O | inactive | inactive | inactive | inactive | inactive | inactive | inactive | inactive | inactive | 
CCCN(CCC)c1c([N+](=O)[O-])cc(C(F)(F)F)cc1[N+](=O)[O-] | inactive | inactive | 30.6 µM (active) | inactive | inactive | inactive | inactive | inactive | 39.8 µM (active) and 35.6 µM (active) | 

SMILES | outcome [1] | Potency [2] | Potency [3] | Potency [4] | Potency [5] | Potency [6] | Potency [7] | Potency [8] | Potency [9] | max activation [10]
CCc1cccc(C)c1N(C(=O)CCl)C(C)COC (configuration not stated) | inactive | inactive | 2.89 µM (active) and 3.06 µM (active) | inactive | inactive | inactive | inactive | inactive | 6.69 µM (active) and 6.33 µM (active) | 
O=NN1CCCC1 | inactive | inactive | inactive | 13.2 µM (active) and inactive | inactive | inactive | inactive | inactive | 33.2 µM (active) and inactive | 
CC(NC(C)(C)C)C(=O)c1cccc(Cl)c1 (configuration not stated) | inactive | inactive |  |  |  |  |  |  |  | -1.59% (inactive)
CCCN(CCC)N=O | inactive | inactive | inactive | inactive | inactive | inactive | inactive | inactive | inactive | 
CC(C)(Cl)Cl | inactive | inactive | inactive | inactive | inactive | inactive | inactive | inactive | 40.6 µM (active) and 71 µM (active) | 
O=C1CCCN1 | inactive |  | 69.3 µM (active) and inactive | inactive | inactive | inactive | inactive | inactive | 8.05 µM (active) and inactive | 
ClCCBr | inactive |  | inactive | inactive | inactive | inactive | inactive | 35.5 µM (active) and inactive | 79.4 µM (active) and inactive | 
Cc1ccc(N)cc1Cl | inactive |  | inactive | inactive | inactive | inactive | inactive |  | 7.18 µM (active) and 11.2 µM (active) | 
O=c1[nH]c(=O)[nH]c(=O)[nH]1 | inactive |  | inactive | inactive | inactive | inactive | inactive | 63.2 µM (active) and inactive | inactive | 
c1ccc(OP(Oc2ccccc2)Oc2ccccc2)cc1 | inactive |  | inactive | inactive | inactive | inactive | inactive | inactive |  | 
CC(C)(C)OOC(C)(C)C | inactive |  | inactive | inactive | inactive | inactive | inactive | inactive | inactive | 
Nc1c(Cl)c(Cl)nc(C(=O)O)c1Cl | inactive |  | 56.1 µM (active) and inactive | inactive | inactive | inactive | inactive | inactive | inactive and 8.22 µM (active) | 
CC(C)=C[C@@H]1[C@@H](C(=O)OCc2coc(Cc3ccccc3)c2)C1(C)C | inactive |  | 13.7 µM (active) | inactive | inactive | inactive | inactive | inactive | 10 µM (active) and 4.36 µM (active) | 12.4% (inactive)
Cn1cc(-c2ccccc2)c(=O)c(-c2cccc(C(F)(F)F)c2)c1 | inactive |  | 29.9 µM (active) and 17.2 µM (active) | inactive | inactive | inactive | inactive |  | 1.95 µM (active) and 2.83 µM (active) | 
CCCCN(CC)C(=O)SCCC | inactive |  | inactive | inactive | inactive | inactive | inactive | inactive | 80.5 µM (active) and inactive | 
COC(=O)c1ccccc1C(=O)OC | inactive |  | inactive | inactive | inactive | inactive | inactive | inactive | 71.4 µM (active) | 
CC(C)OC(=O)Nc1cccc(Cl)c1 | inactive |  | 38 µM (active) and 48.6 µM (active) | inactive | inactive | inactive | inactive | inactive | 24.8 µM (active) and 31.7 µM (active) | 
Cc1ccccc1O | inactive |  | inactive | inactive | inactive | inactive | inactive | inactive | inactive | 
CCOP(=S)(OCC)SCCSCC | inactive |  | inactive |  | inactive | inactive | inactive | 20.6 µM (active) and inactive | 3.67 µM (active) and 1.07 µM (active) | 
COC(=O)c1ccccc1N | inactive |  | inactive | inactive | inactive | inactive | inactive | inactive | inactive | 
CCCCN(CCCC)SN(C)C(=O)Oc1cccc2c1OC(C)(C)C2 | inactive |  | 62.1 µM (active) and inactive | 809 nM (active) and 159 nM (active) | 57.3 nM (active) and 894 nM (active) | 36.2 nM (active) and 564 nM (active) | 573 nM (active) and 3.56 µM (active) | 28.7 µM (active) and 35.6 µM (active) | 36.2 µM (active) and 71 µM (active) | 
CC(C)C1(C)N=C(c2nc3ccccc3cc2C(=O)O)NC1=O (configuration not stated) | inactive |  | inactive | inactive | inactive | inactive | inactive | inactive | inactive | 
CC(C)C#N | inactive |  | inactive | inactive | inactive | inactive | inactive | inactive | 67.3 µM (active) and inactive | 
Nc1ccc(Oc2ccc(N)cc2)cc1 | inactive |  | 62 µM (active) | inactive | inactive | inactive | inactive | 36.1 µM (active) and 31.7 µM (active) | 18.1 µM (active) and 20 µM (active) | 
